From PubChem
Most compounds without a hit are left out; they make up all but 0.52% or so of the library.
S aureus helic: blocks Staphylococcus aureus DNA helicase | actives 0.05% (n = 120,000) | AID 485395 | purified S. aureus helicase, fluorescence unwinding assay | inhibition, % (test concentration not listed); in the data active = inhibition above about 25%, passing the limit was not always enough;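 also: 0% = mean of negative control wells and 100% = mean of positive control wells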
Sa growth 42C: blocks Staphylococcus aureus growth; actives 0.53% (n = 170,000); relative growth, % (test concentration not listed); S. aureus RN4220 growth, OD600, 20 h, 42 °C; active compounds read low;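 active = relative growth at most 50% at the other temperature and 20+ points below 30 °C, or under 10% at both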
The depositor's hits bear a star; · = not tested or not shown; ! = a repeat was not active.

SMILES | S aureus helic | Sa growth 42C
CCOc1ccccc1-c1noc(CCCC(=O)Nc2cc(C(F)(F)F)ccc2Cl)n1 | -20 | 109
COC1=CC(=O)c2ccccc2C1=O | 29 | 1.0*
CCc1nc2c(sc(=S)n2-c2ccccc2)c(=O)[nH]1 | 7 | 118
Cc1[nH]n(-c2nc3ccccc3[nH]2)c(=O)c1C1OC(=O)c2ccccc21 (configuration not stated) | 11 | 46
CS(=O)(=O)c1sc(Br)c2c1C(=O)CCC2 | · | 101
CN(C)c1ccc2sc(=S)[nH]c2c1 | -9 | 44
Cc1cccc(OC(=O)c2cc(-c3ccc4c(c3)OCCO4)on2)c1 | · | 1.8*
O=C(NCc1ccncc1)c1cccc(Oc2ccccc2)c1 | 0 | 105
O=C(COc1ccc(Cl)cc1Cl)Sc1nc2ccccc2o1 | -1 | 93
C=CC1=C(C(=O)O)N2C(=O)[C@@H](NC(=O)C(=NOCC(=O)O)c3csc(N)n3)[C@H]2SC1 | · | -0.2*
O=C(Cc1coc2ccc3ccccc3c12)Oc1ccc(-c2nnco2)cc1 | 15 | 96
COc1cccc(-n2nnnc2S(=O)(=O)Cc2ccccc2)c1 | 2 | -1.1*
CC(C)(C)c1nnc(-c2cnccc2C(F)(F)F)o1 | · | 104
O=C1C(=Cc2cccnc2)C(=O)c2ccccc21 | -5 | 64
CN(Cc1ccccc1)S(=O)(=O)c1ccc2c(c1)n(C)c(=O)c(=O)n2C | -3 | 87
CC(Oc1ccc2c(c1)OCO2)C(=O)c1ccc(OC(F)F)cc1 (configuration not stated) | -2 | 83
COc1ccc(Cl)cc1N=Cc1ccc2ncccc2c1 | -22 | 116
CCC1CCc2[nH]c(=S)c(C#N)c(C(F)(F)F)c2C1 (configuration not stated) | 16 | 8.0*
O=C(Oc1ccccc1OC(=O)c1ccccc1)c1ccccc1 | 11 | 96
Cc1ccc(C(=O)OC2=C(c3ccccc3)C(=O)c3ccccc3C2=O)cc1 | 9 | 78
N#Cc1ccc(OCC(O)CN2CCC(O)CC2)cc1 (configuration not stated) | -2 | 76
N=C1/C(=C2\Nc3ccccc3S2)CC(=O)N1CCc1ccccc1 | -13 | 1.4*
CN(C)C1(CNC(=O)NCC2(N(C)C)CCCCC2)CCCCC1 | -1 | 88
CC(=O)Nc1sc2c(c1C#N)CCC2 | 3 | 120
Oc1ccc(Cl)cc1Sc1cc(Cl)ccc1O | 12 | 3.6*
SMILES | S aureus helic | Sa growth 42C
CCCC(=O)NCc1nc2ccccc2[nH]1 | -23 | ·
O=c1c(=NNc2ccccc2)c(=O)c2ccccc12 | · | 99
CCOc1ccc(S(=O)(=O)/N=C2/C=C(Sc3ncn[nH]3)C(=O)c3ccccc32)cc1 | -106 | 22
CO[C@H]1C[C@H](O[C@H]2[C@H](C)[C@@H](O[C@@H]3O[C@H](C)C[C@H](N(C)C)[C@H]3OC(C)=O)[C@@H](C)C[C@@]3(CO3)C(=O)[C@H](C)[C@@H](OC(C)=O)[C@@H](C)[C@@H](C)OC(=O)[C@@H]2C)O[C@@H](C)[C@@H]1OC(C)=O | · | 3.7*
CCC(C)C(NS(=O)(=O)c1ccc(Cl)c(C(=O)O)c1)C(=O)O (configuration not stated) | -3 | 92
Nc1ccn([C@@H]2O[C@H](CO)[C@@H](O)C2O)c(=O)n1 (some centres not stated) | · | 96
O=C(CNC(=O)C1CCCCC1)OCc1cc(-c2ccccc2)on1 | -1 | 97
O=C(CSCCN1C(=O)c2ccccc2C1=O)NCc1cccs1 | -5 | 103
S=C(S)N1CCCC1 | -5 | 1.7*
Cc1c(C(=O)NCCCN2CCOCC2)cc(-c2ccccc2)n1-c1ccccc1 | · | 101
Cc1n[nH]c(C)c1CCCCCOc1ccccc1 | 13 | 0.0*
On1c(-c2ccccc2)cc2ccccc21 | 3 | 1.6*
CC(C)CS(=O)(=O)c1oc(-c2ccc(F)cc2)nc1S(=O)(=O)c1ccccc1 | · | 1.0*
CCN(CC)S(=O)(=O)c1ccc(Cl)c(C(=O)Oc2ccc(C)cc2-n2nc3ccccc3n2)c1 | 7 | 92
Cc1nn(-c2ccccc2)c(C)c1CCC(=O)Nc1ccc(S(C)(=O)=O)cc1 | -4 | 106
Cc1ccc(C(c2c(O)ccc3ccccc23)N2CCOCC2)o1 (configuration not stated) | 10 | -0.6*
CCS(=O)(=O)c1oc(-c2ccc(F)cc2)nc1S(=O)(=O)c1ccc(Br)cc1 | · | 85
Cc1ccc(-c2nnc(Nc3ccc(S(N)(=O)=O)cc3)c3ccccc23)cc1S(N)(=O)=O | 13 | 100
C=CCn1c(=N)n(CC(=O)c2ccc(-c3ccccc3)cc2)c2ccccc21 | 13 | 5.3*
C[N+](C)(CCOc1ccccc1)Cc1ccccc1 | · | 92
O=C(NCc1cccnc1)/C(=C\c1ccc(Br)cc1)S(=O)(=O)c1ccccc1 | 10 | -1.3*
c1ccc(Nc2nc3nonc3nc2Nc2ccccc2)cc1 | -8 | -1.6*
O=C1C2CC=CCC2C(=O)N1CC(=O)N(Cc1nnc(-c2ccc(Cl)cc2)o1)C1CC1 (configuration not stated) | -4 | 86
N#Cc1c(NC(=O)C(F)(F)F)sc2c1CCCC2 | 4 | -1.0*
O=C(Nc1ccc(SC(F)(F)F)cc1)n1ccc(C(F)(F)F)n1 | · | 4.9*
SMILES | S aureus helic | Sa growth 42C
C=CCNC(=O)c1cc(-c2ccc(Cl)cc2Cl)oc1C | 12 | 81
Oc1c(CN2CCCCC2)cc(Cl)c2cccnc12 | 13 | ·
N#CC1(NC(=O)CSc2nnnn2-c2ccc(OC(F)(F)F)cc2)CCCC1 | -3 | 85
Cc1occc1C(=O)Nc1cc(C(C)(C)C)on1 | -1 | 115
CCc1nnc(NS(=O)(=O)c2ccc(N)cc2)s1 | 3 | 9.7*
Oc1c(CN2CCOCC2)cc(Cl)c2cccnc12 | -3 | 1.3*
O=C(/C=C/c1c(Cl)nc2sccn12)Nc1ccc(F)cc1 | -9 | 121
O=c1cc(-c2ccccc2)c2ccc(O)c(O)c2o1 | 58* | ·
CSCc1nnc(NC(=O)c2ccc(S(=O)(=O)N(CC(C)C)CC(C)C)cc2)o1 | 4 | -0.4*
NC[C@H]1O[C@H](O[C@H]2[C@H](O)[C@@H](O[C@H]3O[C@H](CO)[C@@H](O)[C@H](N)[C@H]3O)[C@H](N)C[C@@H]2N)[C@H](N)[C@@H](O)[C@@H]1O | · | -0.2*
Cc1cccc(Cn2nnc3c(=O)[nH]c(C4CCN(C(=O)c5ccccc5F)CC4)nc32)c1 | · | 103
CS(=O)(=O)c1ccc(C(O)[C@H](CF)NC(=O)C(Cl)Cl)cc1 (some centres not stated) | · | -0.8*
Cc1ccc(Cl)cc1NC(=O)COC(=O)c1ccc(Br)o1 | -7 | 132
NCCN1C(=O)S/C(=C\c2ccc(Cl)c(Cl)c2)C1=O | 3 | -0.6*
COc1ccc(OCCCn2ccnc2)cc1 | 10 | 84
Cc1nc(-c2ccc3ccccc3c2)cs1 | -23 | ·
O=S1(=O)N=C2CCCCCN2C(CSc2nnc(CN3CCCCC3)n2Cc2ccccc2)N1 (configuration not stated) | -12 | 133
CCc1cccc(NS(=O)(=O)c2ccc3c(c2)CC(C)N3C(C)=O)c1 (configuration not stated) | -4 | 79
O=C1CSC(c2cccnc2)N1Cc1ccc2c(c1)OCO2 (configuration not stated) | · | 115
O=C(OCC(=O)N1CCN(c2ccccc2)CC1)c1ccc2[nH]c3c(c2c1)CCCC3 | -6 | 115
O=C(O)/C=C/C(=O)Nc1ccc(SC(F)(F)F)cc1 | -20 | 100
Cc1n[nH]c(C)c1CCC(=O)O | 5 | 108
CS(=O)(=O)c1ccc([C@@H](O)[C@@H](COC(=O)CN)NC(=O)C(Cl)Cl)cc1 | · | 52
